Results filed as inconclusive are left out. A number with no mark means an inactive call. Calls come from the whole dose curve; as a rule, active = well fitted cell-killing curve with a large enough effect in the repeat runs; inconclusive = weak or mixed curves; inactive = flat fitted curve, though single readings scatter.
Assay: qHTS RealTime-Glo MT Cell Viability Assay in HepG2 cells - 32 hour (AID 1224877); note: nearly all actives have a fitted effect of over 55% in size
Settings: RealTime-Glo luminescence; series mostly up to 76.8 µM; activity change, negative = cytotoxic: at the top concentration
Source text: U.S. Tox21 Program National Center for Advancing Translational Sciences [NCATS] NIH Chemical Genomics Center [NCGC] U.S. Environmental Protection Agency [EPA] National Institutes of Environmental Health Sciences [NIEHS] National Toxicology Program [NTP] U.S. Food and Drug Administration [FDA] Tox21 Assay Overview: Measure of cell viability is critical in the cell-base assay. Analysis of cell viability is necessary for the characterization of cell responses to cytotoxic drugs and environmental stress. A RealTime-Glo MT Cell Viability Assay to monitor cell viability in real time of continues cell culture during 40 hours of compound treatment was used to screen Tox21 10K library compounds in HepG2 cells. The RealTime-Glo MT Cell Viability Assay is a nonlytic, homogeneous, bioluminescent method to measure cell viability in real time using a simple, plate-based method. The assay involves adding NanoLuc luciferase and a cell-permeant prosubstrate to cells in culture. Viable cells reduce the proprietary prosubstrate to generate a substrate for NanoLuc luciferase. This substrate diffuses from cells into the surrounding culture medium, where it is rapidly used by the NanoLuc Enzyme to produce a luminescent signal. The signal correlates with the number of viable cells, making the assay well suited for cytotoxicity studies.
Tox21 Assay Protocol Summary: The mixture of HepG2 cell suspension and reagents were dispensed at 600cells/6 ul/well in 1536-well tissue culture treated black solid bottom plates using a Multidrop dispenser. After the assay plates were incubated at a 37 C/5% CO2 incubator for 5 hours, 23 nL of compounds dissolved in DMSO, positive and negative controls was transferred to the assay plate by a pintool work station. The plates were incubated at 37 C for 40 hours. The luminescence intensity were measured at 0h, 8h, 16h, 24h, 32h and 40h time points using ViewLux plate reader during compound treatment.
% is set by controls: 0 for no effect and ±100 for the full control effect.

| SMILES | activity change, negative = cytotoxic |
| --- | --- |
| COC(=O)CCC(=O)O | 0.651% |
| Cc1nc([N+](=O)[O-])cn1-c1ccc([N+](=O)[O-])cc1 | 0.088% [at 35.3 µM] |
| C1CCN2C[C@@H]3C[C@@H](CN4CCCC[C@@H]34)[C@H]2C1 | 0.0501% [at 35.3 µM] |
| CCCOCCOCCOCCO | -1.47% |
| C=CCCCCCCCCCCC | -0.401% [at 6.97 µM] |
| CCCCC(CC)COC(=O)c1ccccc1 (stereo not given) | 0.199% |
| Nc1ccnc(=O)[nH]1 | 1.16% |
| CC(C)(C)c1ccc(C=O)cc1 | -1.79% |
| Cc1cc(C)cc([N+](=O)[O-])c1 | -2.73% |
| NC(=O)NC(=O)Cc1ccccc1 | 3.13% [at 35.3 µM] |
| CCCCOC(=O)[C@@H](C)Oc1ccc(Oc2ccc(C(F)(F)F)cn2)cc1 | -12.7% |
| CCC(=O)c1ccc(O)cc1 | 1.01% [at 35.3 µM] |
| O=C(/C=C/c1ccccc1)NCCO | 0.572% [at 35.3 µM] |
| COc1cc([N+](=O)[O-])ccc1N | -7.96% |
| O=C(O)Cc1cccc(-c2cc(CCCCCCc3ccc(O[C@H]4O[C@H](CO)[C@@H](O)[C@H](O)[C@@H]4O)c(-c4cccc(CC(=O)O)c4)c3)ccc2O[C@H]2O[C@H](CO)[C@@H](O)[C@H](O)[C@@H]2O)c1 | -9.69% [at 0.29 µM] |
| Cc1oc(=O)oc1CN1CCN(c2cc3c(cc2F)c(=O)c(C(=O)O)c2n3C(C)S2)CC1 (stereo not given) | 2.36% [at 35.3 µM] |
| O=C1OC(=O)c2ccccc21 | 9.23% |
| CC(C)COC(=O)COc1ccc(Cl)cc1Cl | 1.98% |
| CC(C)COC(=O)/C=C/c1ccccc1 | -1.99% |
| CCCO | 0.591% |

| SMILES | activity change, negative = cytotoxic |
| --- | --- |
| C=C(C)[C@@H]1CC[C@@H](C)C[C@@H]1O | 2.28% |
| OCCCCCCCl | -6.78% |
| CCCCCCCCCCCCCC(=O)OC | 0.781% |
| Cc1ccc(C(=O)C(=O)O)cc1C | 0.232% [at 35.3 µM] |
| CC(=O)Nc1ccc(C)cc1 | 1.32% |
| CC(C)COC(=O)CCCCC(=O)OCC(C)C | 1.06% |
| C=C(C)C(=O)OC | 0.905% |
| C[CH2][Ge]([Cl])([CH2]C)[CH2]C | 2.26% |
| CCN(Cc1cccc(S(=O)(=O)O)c1)c1ccccc1 | 0.689% |
| CC(=O)Nc1ncc([N+](=O)[O-])s1 | 1.07% [at 35.3 µM] |
| CCC(O)C(C)(C)C (stereo not given) | 0.532% |
| CCN(CC)C(=O)C1CN2CCc3cc(OC)c(OC)cc3C2CC1OC(C)=O (stereo not given) | 2.51% [at 35.3 µM] |
| Cn1c(=O)c2c(ncn2CC2OCCO2)n(C)c1=O | -1.01% [at 35.3 µM] |
| CO[Si](CCCS)(OC)OC | 1.8% |
| Cc1ccccc1OCC1CO1 (stereo not given) | 2.07% |
| C=C(C)C(=O)OC1CC(C)CC(C)(C)C1 (stereo not given) | 0.969% |
| O=c1[nH]c(=O)c2ccccc2o1 | 1.43% [at 35.3 µM] |
| COC(/C=C(\C)CCC=C(C)C)OC | 0.664% |
| CCCCC[Si](OCC)(OCC)OCC | -1.86% |
| CC(C)CCC(=O)CCC(C)C | -0.3% |
